Experimental data from PubChem BioAssay (NCI).
The panel holds about 79,000 compounds, 15% with a hit somewhere; the sample as a whole holds those more often. Active and inactive are the calls of the source. Cut-off read from the data, not from the text of the source: active = growth inhibition above about 70%; inactive = the rest.

Key:
[1] = NCI Yeast Anticancer Drug Screen. Data for the rad50 strain (AID 155);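 note: 0% = growth of vehicle-only cultures of the same strain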; details: S. cerevisiae rad50 strain growth inhibition; at 50.0 µM; hits give high values
Method in brief: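 A DNA repair-deficient yeast mutant serves as the test organism; compound-induced growth inhibition is calculated against vehicle-treated cells.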

[2] = NCI Yeast Anticancer Drug Screen. Data for the mec2-1 strain (AID 157); details: S. cerevisiae mec2-1 strain, at 50.0 µM, hits give high values
Method in brief: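 Strain: mec2-1 (DNA repair/cell cycle alteration). Compound exposure, then growth measured; inhibition expressed relative to vehicle.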

[3] = NCI Yeast Anticancer Drug Screen. Data for the cln2 rad14 strain (AID 165);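 note: 0% = growth equal to vehicle treated cultures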; details: S. cerevisiae cln2 rad14 strain, at 50.0 µM, hits give high values
Method in brief: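 Compounds are applied to the cln2 rad14 yeast strain, and growth is then compared with that of vehicle-treated cultures to give inhibition.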

[4] = NCI Yeast Anticancer Drug Screen. Data for the bub3 strain (AID 167); details: S. cerevisiae bub3 mutant strain, at 50.0 µM, hits give high values
Method in brief: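 Inhibition values come from growth of compound-treated mutant yeast normalised to vehicle-treated controls.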

[5] = NCI Yeast Anticancer Drug Screen. Data for the mlh1 rad18 strain (AID 175); details: S. cerevisiae mlh1 rad18 strain growth inhibition; at 50.0 µM; hits give high values
Method in brief: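 Read-out is yeast growth inhibition, calculated against vehicle-only controls. The compound was applied to a strain engineered with DNA damage repair alterations.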

Measured: growth inhibition

c1ccc2c(-c3ccncc3)c3ccccc3cc2c1
inactive: [1] 20.8% | [2] 2.6% | [3] 0.45% | [4] 6.5% | [5] 20.3%

CCN(CC)C(=O)COc1ccc(Cl)c(C)c1
inactive: [1] 9.5% | [2] 3.45% | [3] 27.6% | [4] 33.6% | [5] 19.4%

COC(=O)C(C)(NC(=O)C(CC(=O)OC(C)(C)C)NC(=O)OC(C)(C)C)c1ccccc1 (centres undefined)
inactive: [1] 41.5% | [2] 16% | [3] 35.8% | [4] 36.7% | [5] 36%

N#CCCN1CCCC1=O
inactive: [1] -11.8% | [2] -7.55% | [3] -22.4% | [4] 6% | [5] 6.15%

N#CC1CNC(=S)N=C1c1ccccc1 (centres undefined)
inactive: [1] 11.5% | [2] 17.8% | [3] -74.6% | [4] 0.9% | [5] 12.1%

CCCCCCn1cnc2c(=O)[nH]c(N)nc21
inactive: [1] -2% | [2] 3.5% | [3] -7.05% | [4] -8.65% | [5] -10.2%

COc1ccccc1CNCCCCCNCCCCCCCCCCNCCCCCNCc1ccccc1OC
inactive: [1] -32.4% | [2] -11.1% | [3] -9.1% | [4] -22% | [5] -36.5%

COC(=O)c1cc(C)nc(Cl)c1C(=O)O
inactive: [1] 1.55% | [2] 4.95% | [3] 0% | [4] -2.05% | [5] -5.9%

Cc1nc2ccc(Cl)cc2c2c1CCS2
inactive: [1] -19.1% | [2] -17.3% | [3] -18.1% | [4] -23.1% | [5] -51.4%

O=[N+]([O-])c1ccccc1Sc1ccc2c3c(cccc13)CN(CCCO)C2
inactive: [1] 66.3% | [2] 7.05% | [3] 6.8% | [4] 7.15% | [5] 50.9%

OC1c2ccccc2OC2(N3CCCC3)CCCCC12 (centres undefined)
inactive: [1] -5.6% | [2] -29.9% | [3] -15.7% | [4] -26.4% | [5] 1.2%

O=S1c2ccccc2S(=O)c2ccccc21 (centres undefined)
inactive: [1] -0.2% | [2] -6.25% | [3] -0.55% | [4] 0.95% | [5] 1.15%

CCCCn1c2c(c3ccccc3c1=O)C(=O)c1ccccc1-2
inactive: [1] 12.1% | [2] -15.7% | [3] 2.1% | [4] -18% | [5] -53%

N#CC1=C(N)NC(=O)C(C(N)=O)C1c1ccccc1Cl (centres undefined)
inactive: [1] -16.6% | [2] -13.4% | [3] -11.3% | [5] -12.8%

CN(CCS)C(=N)N
inactive: [1] 4.75% | [2] -14.9% | [3] 7.8% | [4] -0.65% | [5] -11.4%

Cc1ccccc1/C=C/C(=O)O
inactive: [1] -0.4% | [2] -9.95% | [3] -13.6% | [4] -24.4% | [5] -12.7%

O=C(O)C(CO)(c1ccccc1)c1ccccc1
inactive: [1] -3.2% | [2] -3.9% | [3] -1.65% | [4] -1.55% | [5] -0.15%

Oc1c(Br)cc(Br)cc1/C=N/c1nc(-c2ccccc2)cs1
active: [1] 98.5% | [2] 92.1% | [3] 92.5% | [4] 97.4% | [5] 99%

COC(=O)C1=C(NC(=O)Nc2ccc([N+](=O)[O-])cc2)OC(C)(C)C1c1ccc(Cl)cc1 (centres undefined)
inactive: [1] 23.6% | [2] 9.15% | [3] -6.1% | [4] 1.1% | [5] 29.6%

CC(O)C(=O)OCCOc1ccccc1 (centres undefined)
inactive: [1] 12.7% | [2] -6.3% | [3] 5.5% | [4] -14.3% | [5] -140%
